Results filed as inconclusive are left out. Entries that show only a call come without a potency. Unmarked numbers belong to inactive results. Activity calls are given as the source filed them. Calls come from the whole dose curve.

This assay can be described thus: p53 small molecule agonists, cell-based qHTS assay with rat liver microsomes: qHTS cell viability counter screen (AID 1963580). Note: nearly all actives have a fitted effect of over 45% in size. The conditions noted are these: p53RE-bla HCT-116 + rat microsomes, ATP viability, 16 h; series mostly up to 66 µM. From the text: National Center for Advancing Translational Sciences [NCATS]
Division of Preclinical Innovation [DPI]
U.S. Environmental Protection Agency [EPA]
National Institutes of Environmental Health Sciences [NIEHS]
National Toxicology Program [NTP]
U.S. Food and Drug Administration [FDA]
p53, a tumor suppressor protein, is activated following cellular insult, including DNA damage and other cellular stresses. The activation of p53 regulates cell fate by inducing DNA repair, cell cycle arrest, apoptosis, or cellular senescence. The activation of p53, therefore, is a good indicator of DNA damage and other cellular stresses. The CellSensor p53RE-bla HCT-116 cell line contains a stably integrated beta-lactamase reporter gene under control of the p53 response elements. The activation of the reporter gene under culture conditions can be detected by fluorescence intensity. This cell line was used to screen the Tox21 10K compound library in the condition of presence of rat liver microsomes and to identify agonists that activate the p53 signaling pathway after in vitro metabolic activation (Ooka et al., Archive of Toxicology 96:1975-1987, 2022). The cytotoxicity of the Tox21 compound library against the p53 RE-bla HCT-116 cell line was tested in parallel by measuring the intra cellular ATP content in the same wells.
Tox21 Assay Protocol Summary:
The p53RE-bla cells were dispensed at 4,000cells/3ul/well in 1536-well black-clear bottom plates. After the assay plates were incubated at 37 C, 5% CO2 incubator for 5 hours, 23 nL of compounds dissolved in DMSO, positive controls or DMSO only was transferred to the assay plate. Following compound addition, 3 uL of rat liver microsomes (Molecular Toxicology, Boone, NC) at final concentration of 0.5 mg/mL and 1uL of B-Nicotinamide adenine dinucleotide 2'-phosphate (NADPH) at final concentration of 0.5 mg/mL were transferred to the assay plate. The plates were incubated at 37 C for 16 hours. 1 uL of LiveBLAzer detection mixture was added to each well and the plates were incubated at room temperature in the dark for 2 h. Fluorescence intensity at 460 and 530 nm emission and 405 nm excitation were measured by an Envision plate reader. For cell viability readout that measures cytotoxicity, 4 ul/well of CellTiter-Glo reagent was added into the assay plates using a Flying Reagent Dispenser. After 30 min incubation at room temperature, the luminescence intensity in the plates was measured using a ViewLux plate reader.
For orientation: In qHTS, concentration-response curves come from the screen itself.
As to `CC1=C(/C=C/C(C)=C/C=C/C(C)=C\C(=O)O)C(C)(C)CCC1`, the Potency result is “inactive”. Same read-out and setting: next, `O=C1c2ccccc2C(=O)N1CCl`: “inactive”; `C#CC(C)(CC)OC(=O)c1ccccc1C(=O)O` (stereo not given): “inactive”; `CC(=O)OCC(=O)[C@@]1(O)CCC2C3CCC4=CC(=O)CC[C@]4(C)C3[C@@H](O)C[C@@]21C` (stereo not given in full): “inactive”.

Regarding `CC(=O)OC(C)(C)C`, the Potency entry was “inactive”. Same read-out and setting: as for `COc1ccc(/C(C)=C/C(=O)O)c(OC)c1`, the entry is “inactive”. Take `CC(C)C[C@@H](N)C(=O)O`: the activity change, negative = cytotoxicity is -0.234% [at 13.5 µM]. As for `COc1ccccc1OCC(O)COC(N)=O` (stereo not given), the Potency result was “inactive”. As to `CC(C(=O)O)c1cccc(Oc2ccccc2)c1` (stereo not given), the Potency result was “inactive”. As for `C=CC(C)(O)CCCC(C)CCCC(C)CCCC(C)C` (stereo not given), the Potency entry is “inactive”.

With `CCOC(=O)/C=C/C(=O)OCC`, the Potency entry was “inactive”.

Regarding `CCN1CCCC1CNC(=O)c1cc(S(N)(=O)=O)ccc1OC` (stereo not given), the Potency result was “inactive”. The same measure, in the same setting: as for `CCCCCCCCCCCCCC(=O)OCC(O)CO` (stereo not given), the entry is “inactive”; as for `CC(C)c1ccc(C#N)cc1`, “inactive”; as for `CCOC(=O)c1ncn2c1CN(C)C(=O)c1cc(F)ccc1-2`, “inactive”. Still for that read-out and setting: next, `CC(=O)CC(c1ccc([N+](=O)[O-])cc1)c1c(O)c2ccccc2oc1=O` (stereo not given): “inactive”; `O=C1CCC(C2CCCCC2)CC1`: “inactive”; `CC(=O)[C@H]1CC[C@H]2[C@@H]3C[C@H](C)C4=CC(=O)CC[C@]4(C)[C@H]3[C@@H](O)C[C@]12C`: “inactive”.

On to `CC(C)(C)CC(=O)OCC(=O)[C@@]1(O)CC[C@H]2[C@@H]3CCC4=CC(=O)C=C[C@]4(C)[C@H]3[C@@H](O)C[C@@]21C`, for which the Potency entry was “inactive”.

Regarding `CC(NC(CCc1ccccc1)C(=O)O)C(=O)N1C(=O)N(C)CC1C(=O)O` (stereo not given), the Potency entry is “inactive”. For `[O-][n+]1cccc(CO)c1`, the Potency entry was “inactive”. On to `C=C(C)CCO`, for which the Potency entry is “inactive”. Consider `CCN(CC)CCNC(=O)c1cc(Cl)c(N)cc1OC`, for which the Potency result is “inactive”. Still for that read-out and setting: next, `CC(=O)Nc1ccc(S(=O)(=O)Nc2cc(C)on2)cc1`: “inactive”; `CCCCCCCCCCCCCCCCCCO`: “inactive”; `Cc1nc2ccc(Cl)cc2[nH]1`: “inactive”. On the same count and under the same terms, next, `O=C(c1ccccc1)c1ccc(Cl)cc1`: “inactive”. Still for that read-out and setting: next, `[Cu+]`: “inactive”; `NS(=O)(=O)c1cc2c(cc1Cl)CN(C1CCCCC1)C2=O`: “inactive”; `OC1CCC(C2CCCCC2)CC1` (stereo not given): “inactive”. As for `NCCCCCC(=O)O`, the Potency entry was “inactive”.

On to `Cc1cccc(C)c1C`, for which the Potency result was “inactive”. For the molecule `O=[N+]([O-])c1ccc(F)c(Cl)c1`, the Potency result was “inactive”.

As for `C=CC(=O)OCC[N+](C)(C)C`, the Potency result is “inactive”.

As for `CCN(CC)C(=O)/C(C#N)=C/c1cc(O)c(O)c([N+](=O)[O-])c1`, the Potency result was “inactive”.

As to `CC(C)(C)NCC(O)c1cc(O)cc(O)c1` (stereo not given), the Potency result was “inactive”.

Consider `Cc1cc(=O)[nH]c(=O)[nH]1`, for which the Potency result is “inactive”. Take `FC(F)(F)C(F)(F)C(F)(F)C(F)(F)C(F)(F)C(F)(F)C(F)(F)C(F)(F)C(F)(F)C(F)(F)F`: the activity change, negative = cytotoxicity is -0.558% [at 5.99 µM]. As for `O=C(OCC(COC(=O)c1ccccc1)(COC(=O)c1ccccc1)COC(=O)c1ccccc1)c1ccccc1`, the Potency result is “inactive”.

Take `CCOC(=O)CCC(=O)OCC`: the Potency entry is “inactive”.

(Values after PubChem BioAssay (Tox21).)
